Experiment [1] is described as follows: ATG_TAL_CIS: Attagene CIS-FACTORIAL HepG2 Assay for human TAL Basal Promoter (AID 2282966).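 Also: background control endpoint measuring basal TAL promoter reporter mRNA not a specific factor.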 The note with it: HepG2 Attagene cis-factorial TAL promoter reporter; actives raise or lower the signal. An outline of the steps:
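HepG2 cells were transiently transfected with promoter-driven multiplexed reporter units and dosed for 24 h. Reporter mRNA was measured by RT-PCR with capillary electrophoresis fluorescence; bidirectional fits used DMSO as baseline, serving as a background control.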

Experiment [2] in a line: ATG_TGFb_CIS: Attagene CIS-FACTORIAL HepG2 Assay for human Transforming Growth Factor (TGF) (AID 2282967). The note with it: HepG2 Attagene CIS TGFb reporter, mRNA transcription; actives raise or lower the signal. An outline of the steps: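 Cells were dosed for 24 hours, after which total RNA was reverse-transcribed and reporter sequences amplified, labeled and sized by capillary electrophoresis. Activity was fitted in both directions against DMSO.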

The nature of experiment [3]: ATG_VDRE_CIS: Attagene CIS-FACTORIAL HepG2 Assay for human Vitamin D Receptor Element (VDRE) (AID 2282968). The note with it: HepG2 VDRE cis-reporter transcription, actives raise or lower the signal. In short, it runs like this: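 Reporter mRNA induction, quantified by capillary electrophoresis of fluorescently labelled RT-PCR products, was read 24 h after dosing HepG2 cells carrying transiently transfected cis-regulated reporter units; gain or loss relative to DMSO.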

In experiment [4] the target is Estrogen receptor (Homo sapiens) (UniProt P03372). Briefly: ATG_ERa_TRANS: Attagene TRANS-FACTORIAL HepG2 Assay for human Estrogen Receptor alpha (ERa) (AID 2282970; active = hit-call score of the fitted dose curve at least 0.9, where 1 is the maximum). Conditions: HepG2 Attagene TRANS ERa GAL4 reporter, mRNA. In short, it runs like this:
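HepG2 cells transiently transfected with multiplexed GAL4-UAS reporter units; ERa activity read via exogenous chimeric NR-Gal4 protein. After 24 hour compound exposure, reporter mRNA measured by RT-PCR with 6-FAM labelling and capillary electrophoresis; gain-of-signal fitted relative to DMSO.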

In experiment [5] the target is Steroid hormone receptor ERR1 (Homo sapiens) (UniProt P11474). Briefly: ATG_ERRa_TRANS: Attagene TRANS-FACTORIAL HepG2 Assay for human Estrogen-Related Receptor alpha (ERRa) (AID 2282971; active = hit-call score of the fitted dose curve at least 0.9, where 1 is the maximum). The note with it: HepG2 Attagene TRANS reporter, ERRa transactivation. An outline of the steps:
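HepG2 cells transiently transfected with multiplexed GAL4-UAS reporter units reading chimeric ERRa-Gal4 activity; 24 h compound exposure. Reporter mRNA measured by RT-PCR, 6-FAM labelling, HpaI digest and capillary electrophoresis; gain of signal fitted versus DMSO baseline.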

Experiment [6] deals with X-box-binding protein 1 (Homo sapiens) (UniProt P17861). In words: ATG_Xbp1_CIS: Attagene CIS-FACTORIAL HepG2 Assay for human X-box Binding Protein 1 (XBP1) (AID 2282972). Conditions: HepG2 XBP1 cis-element reporter, Attagene multiplex; actives raise or lower the signal. In short, it runs like this: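 After a 24-hour chemical exposure of HepG2 cells carrying cis-regulated reporters, reporter mRNA levels are assessed. Quantification uses RT-PCR, 6-FAM labelling and capillary electrophoresis. Gain- or loss-of-signal is fitted against DMSO.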
Chain of X-box-binding protein 1 (Homo sapiens) (P17861 whole entry, looked up): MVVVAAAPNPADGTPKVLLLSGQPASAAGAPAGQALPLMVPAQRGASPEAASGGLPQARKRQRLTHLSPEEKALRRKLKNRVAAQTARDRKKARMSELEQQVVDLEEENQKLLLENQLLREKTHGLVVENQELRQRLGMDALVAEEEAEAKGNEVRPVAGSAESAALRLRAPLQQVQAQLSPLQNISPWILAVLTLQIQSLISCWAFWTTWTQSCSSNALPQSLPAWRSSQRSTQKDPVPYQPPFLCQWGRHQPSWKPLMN

The nature of experiment [7]: ATG_M_19_TRANS: Attagene TRANS-FACTORIAL HepG2 Assay for M19 Transcription Factor (Internal Marker) (AID 2282974; active = hit-call score of the fitted dose curve at least 0.9, where 1 is the maximum). Conditions: HepG2 Attagene TRANS-FACTORIAL M19 internal marker reporter. In short, it runs like this: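 Background-control readout: after 24 h chemical exposure of transfected HepG2 carrying GAL4-driven reporter units, RNA was reverse-transcribed, amplified, fluorescently labeled and sized by capillary electrophoresis; gain-of-signal fit against DMSO.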

Experiment [8] in a line: ATG_GAL4_TRANS: Attagene TRANS-FACTORIAL HepG2 Assay for GAL4 (Internal Marker) (AID 2282976; active = hit-call score of the fitted dose curve at least 0.9, where 1 is the maximum). Conditions: HepG2 Attagene TRANS GAL4 internal marker reporter. An outline of the steps:
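HepG2 cells transiently transfected with multiplexed GAL4-UAS reporter constructs were dosed for 24 h. Reporter mRNA was measured by RT-PCR, 6-FAM primer extension, HpaI digestion and capillary electrophoresis, and gain of signal was fitted relative to DMSO.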

Experiment [9] has as its target Estrogen-related receptor gamma (Homo sapiens) (UniProt P62508). Briefly: ATG_ERRg_TRANS: Attagene TRANS-FACTORIAL HepG2 Assay for human Estrogen-Related Receptor gamma (ERRg) (AID 2282977; active = hit-call score of the fitted dose curve at least 0.9, where 1 is the maximum;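 also: hits increase reporter signal over DMSO so potencies reflect activators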). The note with it: HepG2 Attagene TRANS reporter, ERRg transactivation. An outline of the steps: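 Transfect HepG2 with multiple GAL4-UAS reporter transcription units; dose chemicals 24 h; isolate RNA, reverse-transcribe with oligo(dT), PCR-amplify, label with 6-FAM, digest with HpaI; size fragments by capillary electrophoresis. DMSO serves as negative control.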

Experiment [10] deals with Glucocorticoid receptor (Homo sapiens) (UniProt P04150). Briefly: ATG_GR_TRANS: Attagene TRANS-FACTORIAL HepG2 Assay for human Glucocorticoid Receptor (GR) (AID 2282978; active = hit-call score of the fitted dose curve at least 0.9, where 1 is the maximum;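 also: activators score as hits since higher reporter transcript over DMSO is fitted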). The note with it: HepG2 Attagene TRANS GR reporter, mRNA transcription. An outline of the steps: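 Readout is reporter transcript from a chimeric GR-Gal4 acting on GAL4-UAS in transfected human HepG2 liver cells after 24 h exposure, quantified by RT-PCR and capillary electrophoresis. Activation fitted upward against DMSO.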
Chain of Glucocorticoid receptor (Homo sapiens) (P04150 whole entry, looked up, the tested form may be a part): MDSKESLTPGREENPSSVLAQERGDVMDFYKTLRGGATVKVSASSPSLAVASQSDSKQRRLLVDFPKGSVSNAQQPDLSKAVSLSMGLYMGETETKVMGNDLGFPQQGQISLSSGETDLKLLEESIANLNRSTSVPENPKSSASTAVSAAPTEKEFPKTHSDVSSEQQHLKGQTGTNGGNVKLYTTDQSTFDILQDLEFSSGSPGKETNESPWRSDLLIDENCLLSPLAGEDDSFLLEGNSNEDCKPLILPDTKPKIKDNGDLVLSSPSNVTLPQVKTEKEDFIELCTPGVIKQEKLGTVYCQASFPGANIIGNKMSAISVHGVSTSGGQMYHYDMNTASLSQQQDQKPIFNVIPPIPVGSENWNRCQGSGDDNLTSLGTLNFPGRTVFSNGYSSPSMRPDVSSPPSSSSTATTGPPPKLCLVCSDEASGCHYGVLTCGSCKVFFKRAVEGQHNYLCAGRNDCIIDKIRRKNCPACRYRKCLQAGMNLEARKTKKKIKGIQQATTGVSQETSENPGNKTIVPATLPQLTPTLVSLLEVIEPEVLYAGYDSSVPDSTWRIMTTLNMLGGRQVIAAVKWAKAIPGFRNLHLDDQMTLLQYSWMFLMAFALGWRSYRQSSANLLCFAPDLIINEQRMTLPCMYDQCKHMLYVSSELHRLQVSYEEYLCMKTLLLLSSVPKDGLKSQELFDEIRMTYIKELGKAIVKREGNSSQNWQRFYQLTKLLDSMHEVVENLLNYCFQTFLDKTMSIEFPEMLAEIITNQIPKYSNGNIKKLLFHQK

For experiment [11], the target named is Bile acid receptor (Homo sapiens) (UniProt Q96RI1). Briefly: ATG_FXR_TRANS: Attagene TRANS-FACTORIAL HepG2 Assay for Farnesoid X Receptor (FXR) (AID 2282979; active = hit-call score of the fitted dose curve at least 0.9, where 1 is the maximum;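 also: hits raise reporter mRNA above DMSO so AC50 marks FXR activation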). The note with it: HepG2 Attagene TRANS FXR-GAL4 reporter transcription. An outline of the steps:
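HepG2 cells transiently transfected with reporter constructs in which a chimeric FXR-GAL4 protein drives a GAL4-UAS reporter; 24 h compound exposure. Reporter mRNA measured by RT-PCR, FAM labelling, HpaI digestion and capillary electrophoresis; gain-of-signal versus DMSO.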

Experiment [12] deals with Oxysterols receptor LXR-alpha (Homo sapiens) (UniProt Q13133). Briefly: ATG_LXRa_TRANS: Attagene TRANS-FACTORIAL HepG2 Assay for human Liver X Receptor alpha (LXRa) (AID 2282980; active = hit-call score of the fitted dose curve at least 0.9, where 1 is the maximum). The note with it: HepG2 Attagene TRANS reporter, LXRa transactivation. An outline of the steps: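 HepG2 cells were transiently transfected with multiplexed reporter units driven by chimeric LXRa–GAL4 fusion proteins, then dosed for 24 h. Reporter mRNA was quantified by RT-PCR, fluorescent labelling and capillary electrophoresis; gain of signal fitted against DMSO baseline.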
Chain of Oxysterols receptor LXR-alpha (Homo sapiens) (Q13133 whole entry, looked up, the tested form may be a part): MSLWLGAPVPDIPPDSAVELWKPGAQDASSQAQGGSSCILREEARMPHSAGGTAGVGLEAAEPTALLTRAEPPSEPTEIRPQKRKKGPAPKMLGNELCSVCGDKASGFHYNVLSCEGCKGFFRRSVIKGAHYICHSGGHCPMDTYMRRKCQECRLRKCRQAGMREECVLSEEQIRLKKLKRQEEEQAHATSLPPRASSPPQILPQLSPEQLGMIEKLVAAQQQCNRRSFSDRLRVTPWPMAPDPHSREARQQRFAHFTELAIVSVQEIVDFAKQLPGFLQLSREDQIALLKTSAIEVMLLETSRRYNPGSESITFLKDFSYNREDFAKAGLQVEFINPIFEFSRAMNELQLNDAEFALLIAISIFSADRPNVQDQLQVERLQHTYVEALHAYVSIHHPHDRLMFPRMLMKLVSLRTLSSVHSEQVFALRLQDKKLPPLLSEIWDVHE

Experiment [13] concerns the target Hepatocyte nuclear factor 4-alpha (Homo sapiens) (UniProt P41235). In words: ATG_HNF4a_TRANS: Attagene TRANS-FACTORIAL HepG2 Assay for human Hepatocyte Nuclear Factor 4 alpha (HNF4a) (AID 2282982; active = hit-call score of the fitted dose curve at least 0.9, where 1 is the maximum). Conditions: HepG2 HNF4a transactivation reporter, mRNA readout. An outline of the steps: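 Readout is fluorescent reporter-transcript fragments resolved by capillary electrophoresis after RT-PCR from HepG2 cells dosed for 24 h. Cells carried transfected GAL4-UAS reporter constructs measuring exogenous NR-GAL4 chimera activity; DMSO served as baseline.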

Experiment [14] is described as follows: ATG_M_06_TRANS: Attagene TRANS-FACTORIAL HepG2 Assay for M06 Transcription Factor (Internal Marker) (AID 2282983; active = hit-call score of the fitted dose curve at least 0.9, where 1 is the maximum;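 also: reporter transcript level by RT-PCR then capillary electrophoresis fluorescence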). The note with it: HepG2 Attagene TRANS M06 internal marker reporter. In short, it runs like this: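 HepG2 cells transiently transfected with multiplexed GAL4-UAS reporter transcription units; after 24 h compound exposure, reporter mRNA measured by RT-PCR, FAM-labelled primer extension, HpaI digestion and capillary electrophoresis. Gain-of-signal fitted versus DMSO baseline; background control readout.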

The nature of experiment [15]: ATG_M_32_TRANS: Attagene TRANS-FACTORIAL HepG2 Assay for M32 Transcription Factor (Internal Marker) (AID 2282984; active = hit-call score of the fitted dose curve at least 0.9, where 1 is the maximum). Conditions: HepG2 Attagene TRANS M32 internal marker reporter. An outline of the steps: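 Measures reporter mRNA induction in human HepG2 liver cells after 24 h chemical treatment. Transcripts from transiently transfected GAL4-UAS reporter units are amplified, fluorescently labelled and sized by capillary electrophoresis; gain of signal relative to DMSO.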

For experiment [16], the target named is Nuclear receptor subfamily 4 group A member 2 (Homo sapiens) (UniProt P43354). Briefly: ATG_NURR1_TRANS: Attagene TRANS-FACTORIAL HepG2 Assay for human Nuclear Receptor Related Protein 1 (NURR1) (AID 2282985; active = hit-call score of the fitted dose curve at least 0.9, where 1 is the maximum). The note with it: HepG2 Attagene TRANS reporter, mRNA readout. In short, it runs like this: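 Transient transfection of HepG2, human liver cells, with multiple GAL4-UAS reporter transcription units. Cells dosed 24 h, RNA isolated, reverse-transcribed, PCR-amplified, FAM-labelled, HpaI-digested, sized by capillary electrophoresis. DMSO served as negative control.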
Chain of Nuclear receptor subfamily 4 group A member 2 (Homo sapiens) (P43354 whole entry, looked up, the tested form may be a part): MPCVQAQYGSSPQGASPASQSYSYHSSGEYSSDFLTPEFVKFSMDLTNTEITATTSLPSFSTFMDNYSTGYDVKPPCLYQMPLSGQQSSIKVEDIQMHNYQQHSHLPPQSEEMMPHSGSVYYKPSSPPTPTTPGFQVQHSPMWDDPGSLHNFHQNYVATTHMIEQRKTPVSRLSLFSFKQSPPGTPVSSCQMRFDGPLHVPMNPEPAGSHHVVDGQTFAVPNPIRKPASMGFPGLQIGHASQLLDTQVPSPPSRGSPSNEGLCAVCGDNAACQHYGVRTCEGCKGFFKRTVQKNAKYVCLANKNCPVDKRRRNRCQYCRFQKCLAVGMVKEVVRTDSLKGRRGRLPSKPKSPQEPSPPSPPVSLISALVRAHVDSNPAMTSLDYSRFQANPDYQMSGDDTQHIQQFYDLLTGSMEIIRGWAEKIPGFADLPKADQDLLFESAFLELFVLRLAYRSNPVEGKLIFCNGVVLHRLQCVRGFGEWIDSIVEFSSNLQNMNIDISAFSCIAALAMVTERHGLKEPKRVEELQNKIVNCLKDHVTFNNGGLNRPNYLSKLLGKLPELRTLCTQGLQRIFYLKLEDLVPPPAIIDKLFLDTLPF

Experiment [17] has as its target Transcriptional activator Myb (Homo sapiens) (UniProt P10242). In words: ATG_Myb_CIS: Attagene CIS-FACTORIAL HepG2 Assay for human Myeloblastosis (Myb) Proto-Oncogene Transcription Factor (AID 2282986). Conditions: HepG2 Attagene CIS-FACTORIAL Myb reporter transcription; actives raise or lower the signal. An outline of the steps: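 Reporter mRNA is quantified by RT-PCR and capillary electrophoresis 24 h after dosing HepG2 cells transfected with cis-regulated reporter units, which track endogenous transcription factor activity. Gain and loss of signal are fitted versus DMSO baseline.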

The target of experiment [18] is Nuclear respiratory factor 1 (Homo sapiens) (UniProt Q16656). In words: ATG_NRF1_CIS: Attagene CIS-FACTORIAL HepG2 Assay for human Nuclear Respiratory Factor 1 (NRF1) Orphan Gene (AID 2282987). The note with it: HepG2 NRF1 cis-element reporter, Attagene multiplex; actives raise or lower the signal. An outline of the steps: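 Endogenous NRF1-driven reporter transcription in transfected HepG2 cells after 24 h treatment. Readout: RT-PCR products, 6-FAM labelled and resolved by capillary electrophoresis; changes fitted both directions relative to DMSO.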
Chain of Nuclear respiratory factor 1 (Homo sapiens) (Q16656 whole entry, looked up): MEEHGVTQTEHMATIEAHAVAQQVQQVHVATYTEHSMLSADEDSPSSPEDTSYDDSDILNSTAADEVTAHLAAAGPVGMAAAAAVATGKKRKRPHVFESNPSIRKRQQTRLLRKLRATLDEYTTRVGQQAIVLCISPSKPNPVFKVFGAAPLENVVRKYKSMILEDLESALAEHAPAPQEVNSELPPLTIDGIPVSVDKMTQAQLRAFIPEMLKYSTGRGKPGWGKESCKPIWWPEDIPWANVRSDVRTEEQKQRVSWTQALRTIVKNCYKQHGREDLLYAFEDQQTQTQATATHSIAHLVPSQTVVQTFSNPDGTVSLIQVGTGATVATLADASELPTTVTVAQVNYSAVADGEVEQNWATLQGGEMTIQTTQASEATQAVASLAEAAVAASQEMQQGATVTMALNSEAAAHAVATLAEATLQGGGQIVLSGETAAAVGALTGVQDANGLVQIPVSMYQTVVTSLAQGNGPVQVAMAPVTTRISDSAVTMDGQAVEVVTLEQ

In experiment [19] the target is Nuclear receptor subfamily 1 group I member 3 (Homo sapiens) (UniProt Q14994). In words: ATG_CAR_TRANS: Attagene TRANS-FACTORIAL HepG2 Assay for human Constitutive Androstane Receptor (CAR) (AID 2282969; active = hit-call score of the fitted dose curve at least 0.9, where 1 is the maximum;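 also: activators raise reporter mRNA above DMSO so AC50 marks induction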). The note with it: HepG2 Attagene TRANS-FACTORIAL CAR reporter. An outline of the steps:
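Readout is reporter mRNA induction, quantified by fluorescent primer extension and capillary electrophoresis after RT-PCR. Cells were HepG2 transiently carrying chimeric NR-Gal4 constructs with GAL4-UAS reporters, treated for 24 h; activity scored upward from DMSO.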

Results filed as inconclusive are left out. Some structures have more than one record in an assay (separate samples or runs), and their calls can disagree. Active and inactive are the calls of the source. The calls were made as follows, unless noted: active = hit-call score of the fitted dose curve at least 0.9, where 1 is the maximum; inactive = score below 0.9.

Chain of Transcriptional activator Myb (Homo sapiens) (P10242 whole entry, looked up): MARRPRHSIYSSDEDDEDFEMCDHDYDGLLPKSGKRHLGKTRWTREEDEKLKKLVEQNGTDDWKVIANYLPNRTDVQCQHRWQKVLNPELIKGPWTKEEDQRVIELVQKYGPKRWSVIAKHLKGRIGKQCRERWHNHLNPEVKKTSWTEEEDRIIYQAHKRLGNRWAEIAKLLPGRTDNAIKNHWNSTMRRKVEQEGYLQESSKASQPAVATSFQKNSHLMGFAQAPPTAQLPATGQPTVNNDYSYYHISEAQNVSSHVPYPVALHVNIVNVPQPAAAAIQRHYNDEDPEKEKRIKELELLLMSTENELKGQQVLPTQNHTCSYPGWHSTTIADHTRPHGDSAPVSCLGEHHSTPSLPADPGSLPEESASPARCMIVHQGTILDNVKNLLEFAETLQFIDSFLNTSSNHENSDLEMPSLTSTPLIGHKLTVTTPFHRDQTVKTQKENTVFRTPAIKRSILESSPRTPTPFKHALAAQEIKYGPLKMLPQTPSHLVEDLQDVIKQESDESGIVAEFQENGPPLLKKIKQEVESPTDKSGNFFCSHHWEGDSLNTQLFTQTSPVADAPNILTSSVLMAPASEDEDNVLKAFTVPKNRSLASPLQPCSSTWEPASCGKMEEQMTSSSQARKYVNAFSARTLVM
Chain of Estrogen-related receptor gamma (Homo sapiens) (P62508 whole entry, looked up, the tested form may be a part): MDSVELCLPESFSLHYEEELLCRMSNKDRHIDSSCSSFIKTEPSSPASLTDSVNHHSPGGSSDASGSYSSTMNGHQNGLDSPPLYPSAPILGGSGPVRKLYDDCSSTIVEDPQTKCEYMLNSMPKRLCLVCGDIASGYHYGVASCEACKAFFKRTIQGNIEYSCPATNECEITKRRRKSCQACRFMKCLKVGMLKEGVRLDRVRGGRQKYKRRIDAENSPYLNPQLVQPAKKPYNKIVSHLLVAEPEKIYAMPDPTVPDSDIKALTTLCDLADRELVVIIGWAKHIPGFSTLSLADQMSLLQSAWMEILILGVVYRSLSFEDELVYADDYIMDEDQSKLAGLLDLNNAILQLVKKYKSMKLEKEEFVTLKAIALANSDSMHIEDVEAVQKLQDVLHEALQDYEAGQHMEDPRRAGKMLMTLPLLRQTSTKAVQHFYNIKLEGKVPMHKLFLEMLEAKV
Chain of Steroid hormone receptor ERR1 (Homo sapiens) (P11474 whole entry, looked up, the tested form may be a part): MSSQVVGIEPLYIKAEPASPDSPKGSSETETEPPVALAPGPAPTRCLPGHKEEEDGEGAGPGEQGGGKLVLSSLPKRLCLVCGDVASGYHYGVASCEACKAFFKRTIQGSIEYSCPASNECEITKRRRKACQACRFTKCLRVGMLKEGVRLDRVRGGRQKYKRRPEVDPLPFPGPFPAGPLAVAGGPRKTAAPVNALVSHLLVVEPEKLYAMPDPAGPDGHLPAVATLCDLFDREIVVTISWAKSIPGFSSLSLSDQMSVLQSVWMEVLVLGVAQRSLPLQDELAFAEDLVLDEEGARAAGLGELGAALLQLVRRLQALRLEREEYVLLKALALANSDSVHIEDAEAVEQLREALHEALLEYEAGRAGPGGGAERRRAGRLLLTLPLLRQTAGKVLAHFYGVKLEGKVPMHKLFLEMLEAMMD
Chain of Estrogen receptor (Homo sapiens) (P03372 whole entry, looked up, the tested form may be a part): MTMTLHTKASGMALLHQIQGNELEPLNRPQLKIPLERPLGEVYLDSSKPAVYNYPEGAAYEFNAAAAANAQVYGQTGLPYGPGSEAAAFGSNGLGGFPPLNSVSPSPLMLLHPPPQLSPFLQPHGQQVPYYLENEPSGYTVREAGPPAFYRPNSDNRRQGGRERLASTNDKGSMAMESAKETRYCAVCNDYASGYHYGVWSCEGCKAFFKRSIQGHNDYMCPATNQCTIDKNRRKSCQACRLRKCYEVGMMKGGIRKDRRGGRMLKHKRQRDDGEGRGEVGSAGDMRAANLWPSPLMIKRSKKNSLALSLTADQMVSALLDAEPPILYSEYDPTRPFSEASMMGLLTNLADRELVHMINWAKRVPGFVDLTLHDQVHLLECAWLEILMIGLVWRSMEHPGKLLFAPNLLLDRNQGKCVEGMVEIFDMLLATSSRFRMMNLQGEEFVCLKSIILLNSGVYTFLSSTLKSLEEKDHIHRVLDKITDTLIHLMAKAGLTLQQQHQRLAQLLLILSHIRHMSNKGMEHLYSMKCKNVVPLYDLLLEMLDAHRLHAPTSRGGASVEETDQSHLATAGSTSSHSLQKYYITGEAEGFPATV

On to `O=CCCCC=O`, for which the result in experiment [1], in experiment [2], in experiment [3], in [4], in experiment [5] and in experiment [6] was inactive. Besides, the molecule was classed as inactive in experiment [7], in experiment [8], in [9], in experiment [10], in [11] and in [12]. Besides, the outcome in experiment [13], in experiment [14], in experiment [15], in [16], in [17] and in experiment [18] was inactive.
For `CCCCCCCC[Si](OCC)(OCC)OCC`, the AC50 is 148 µM (active) in experiment [1], 169 µM (active) in experiment [3] and 147 µM (active) in [18]. Besides, the outcome in [1], in [2], in [3], in experiment [6], in experiment [7] and in [10] was inactive. Besides, the outcome in experiment [12], in [14], in experiment [15], in [16], in experiment [17] and in experiment [18] was inactive.
Take `CC[C@H](NC(=O)c1cc(F)ccc1NS(=O)(=O)c1cccc2cccnc12)c1ccccc1`: the result in experiment [1], in [2], in experiment [4], in experiment [5], in experiment [6] and in experiment [7] was inactive. Besides, the molecule was classed as inactive in experiment [8], in experiment [9], in experiment [11], in [14], in [15] and in [16]. For the same molecule, the molecule was called inactive in [17] and in experiment [18]. Also, the AC50 in experiment [3] is 0.209 µM (active).
`O=C(OCCCCCCOC(=O)c1ccccc1)c1ccccc1`: the result in [1], in experiment [2], in experiment [3], in [19], in experiment [4] and in experiment [5] was inactive. Besides, the call in experiment [6], in [9], in [10], in [11], in [12] and in [13] was inactive. The molecule was called inactive in [14], in experiment [16], in [17] and in [18].

The values above are taken from PubChem BioAssay (EPA / NIEHS).
